MPTP inh: inhibitors of mitochondrial permeability transition pore | isolated mouse mitochondria, Ca2+ swelling absorbance, 30 min | inhibition, % at 10 µM | 360,000 compounds, 1.4% hits;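 active means inhibition of 50% or more, scaled per plate between neutral and stimulator controls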;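 further: 0% = DMSO wells given calcium and 100% = 1 mM EGTA wells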
CSC inhib: blocks cancer stem cells | cancer stem cell-like cells viability, luminescence | inhibition, % at 7.5 µM | 300,000 compounds, 1.1% hits; in the data active means inhibition above about 75%; inconclusive means no clear call, values can overlap the other calls; tested in HMLE shEcad cells
Calb FLC: C. albicans growth modulation with fluconazole; C. albicans CaCi-2 (fluconazole-resistant clinical isolate) + fluconazole, Alamar Blue growth, 48 h; growth inhibition, % (no concentration beside the values); 300,000 compounds, 0.57% hits; AID 1979;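 active means growth inhibition above about 58% in most replicates, limit read from the data, passing the limit was not always enough; inconclusive means exactly half the replicates above a set limit; inactive means most replicates below a set limit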;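 further: all wells also contain fluconazole at 8 µg/ml as a sub-toxic cotreatment; 0% = median of DMSO wells and 100% = median of geldanamycin control wells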
Mdm2 MdmX PPI: human Mdm2/MdmX binding inhibition; inhibition, % at 8 µM; O15151+Q00987; SaOS-2 split-luciferase Mdm2/MdmX complementation, luminescence; 330,000 compounds, 3% hits;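 active means inhibition of at least 50% at 8 µM in the primary screen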
Target sequence (O15151 whole entry, looked up): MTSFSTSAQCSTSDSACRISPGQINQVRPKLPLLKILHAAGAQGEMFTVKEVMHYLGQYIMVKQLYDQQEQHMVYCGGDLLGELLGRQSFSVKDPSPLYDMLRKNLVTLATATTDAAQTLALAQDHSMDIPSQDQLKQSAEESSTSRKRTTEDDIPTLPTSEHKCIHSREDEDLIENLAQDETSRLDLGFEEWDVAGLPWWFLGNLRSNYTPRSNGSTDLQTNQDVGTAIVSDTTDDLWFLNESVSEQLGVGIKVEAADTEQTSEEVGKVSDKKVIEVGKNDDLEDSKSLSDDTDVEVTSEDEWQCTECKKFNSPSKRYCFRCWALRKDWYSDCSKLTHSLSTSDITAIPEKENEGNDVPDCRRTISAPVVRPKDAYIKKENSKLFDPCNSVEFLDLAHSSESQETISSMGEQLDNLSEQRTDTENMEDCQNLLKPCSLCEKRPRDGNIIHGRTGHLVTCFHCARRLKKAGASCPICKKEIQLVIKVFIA
Target sequence (Q00987 whole entry, looked up): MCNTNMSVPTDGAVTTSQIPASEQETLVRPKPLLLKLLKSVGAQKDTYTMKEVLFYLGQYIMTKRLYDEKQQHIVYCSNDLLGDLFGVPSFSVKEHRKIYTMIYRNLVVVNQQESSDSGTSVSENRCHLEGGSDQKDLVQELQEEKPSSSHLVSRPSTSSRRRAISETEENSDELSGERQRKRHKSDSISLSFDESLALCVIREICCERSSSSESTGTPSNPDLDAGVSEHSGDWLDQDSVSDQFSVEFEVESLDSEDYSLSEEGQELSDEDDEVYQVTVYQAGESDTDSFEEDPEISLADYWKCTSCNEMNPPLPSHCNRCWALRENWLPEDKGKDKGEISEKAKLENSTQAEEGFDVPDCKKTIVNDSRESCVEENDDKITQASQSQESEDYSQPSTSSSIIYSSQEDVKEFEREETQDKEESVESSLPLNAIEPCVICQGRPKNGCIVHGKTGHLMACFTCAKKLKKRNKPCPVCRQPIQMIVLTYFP
Beta cell apopt: blocks beta cell apoptosis. INS-1E cytokine-induced death, ATP luminescence, 48 h; percent of positive-control rescue, neutral wells zero. protection from apoptosis, % (concentration not given with the values). 300,000 compounds, 0.8% hits. AID 435005;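 active means Every replicate reaches about 75%, or at least half do and their mean reaches it too, limit read from the data; inconclusive means At least half of replicates reach the limit but their mean does not; inactive means Under half of replicates reach the limit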;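 further: 0% = cytokine-treated negative control wells and 100% = positive control rescue; higher means more ATP so stronger rescue from cytokine killing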
Mdm2-MdmX conf: human Mdm2/MdmX binding inhibition, confirmed. shares compounds with Mdm2 MdmX PPI. luminescent assay. inhibition, % at 8 µM. 10,000 compounds, 55% hits; in the data active means inhibition above about 40%
Full FLuc ctr: inhibits full-length luciferase, flagging false Mdm2/MdmX hits; shares compounds with Mdm2 MdmX PPI; inhibition, % at 8 µM; 6,200 compounds, 77% hits; SaOS-2 full-length luciferase counterscreen, luminescence; AID 504607;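 active means mean inhibition at 8 µM reaching about 37%, which flags the compound as non-specific, limit read from the data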;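 further: p53-null SaOS-2 cells with luciferase driven by a doxycycline-inducible promoter; compound on cells about two nights before reading with doxycycline added after day one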
Starred values were filed as active, the others as inactive; u = inconclusive; x = no result shown; ! = repeats disagree. Hits are enriched below; roughly 4.8% of the tested compounds scored in any of these assays.

SMILES	MPTP inh	CSC inhib	Calb FLC	Mdm2 MdmX PPI	Beta cell apopt	Mdm2-MdmX conf	Full FLuc ctr
COc1ccccc1NC(=O)NCC(c1ccco1)N1CCCCC1 (configuration not stated)	-1.7	-8.4	-15.4	16.5	0.0	x	x
Cc1oc(C(C)(C)C)cc1C(=O)NC1CCN(Cc2ccccc2)CC1	-1.4	16.3	-25.7	10.3	4.2	x	x
CCOC(=O)[C@]12CCCC=C1N(Cc1ccc3c(c1)OCO3)C(=O)[C@H](CC(=O)N1CCN(C(=O)C3CC3)CC1)C2	-1.8	x	x	x	x	x	x
COCc1cc(=O)n2[nH]c(-c3cccs3)cc2n1	2.9	-9.9	-3.5	33.3	1.6	x	x
COC(=O)c1ccc(Nc2cc(C)nc3ccccc23)cc1	3.2	38.9	-2.2	100.2*	20.3	65.2*	52.1*
O=C(Oc1ccc2ccccc2c1Br)N1CCCCCC1	3.8	-17.2	3.5	58.6*	8.7	41.8*	149.9*
COc1ccc(-c2nc(CCl)cs2)cc1	-0.9	3.1	u	-17.2	-6.0	x	x
N#CCCn1cc(/C=C2\NC(=S)N(c3ccccc3)C2=O)c(-c2ccc(-c3ccccc3)cc2)n1	3.3	-2.2	-8.6	63.3*	6.2	18.6	x
Cc1cccc(OCCCN2C(=O)C(=O)c3cc(C)ccc32)c1	1.7	18.3	-1.9	58.8*	-2.2	69.2*	65.5*
CSc1cc(SC)ncn1	-0.5	x	x	x	x	x	x
Cc1occc1C(=O)N(C)Cc1nc(-c2ccc(Cl)cc2)no1	0.2	18.3	1.6	13.3	3.2	x	x
CCOc1cccc(/C=C/c2ccc3cccc(O)c3n2)c1OC	0.4	u	u	11.4	x	x	x
O=C(CC1C(=O)NCCN1Cc1ccc(-c2ccccc2)cc1)NCCCn1ccnc1 (configuration not stated)	0.1	-20.3	0.2	-7.1	-6.2	x	x
CC(=O)Nc1ccc(Nc2nc(C)nc3c2oc2ccccc23)cc1	0.4	-8.9	3.3	24.6	14.8	x	x
CCC[C@@H]1C[C@@]1(CCC)[C@@H](NP(=O)(c1ccccc1)c1ccccc1)c1ccc(C(=O)OC)cc1	x	-10.5	16.5	75.1*	x	38.9	73.0*
COc1ccccc1/C=C1\SC(=S)N(CC(=O)Nc2nnc(C)s2)C1=O	x	95.8*	u	93.5*	98.0*	-6.0	x
CCCS(=O)(=O)NC(=O)C1(C)CCCN(C(=O)c2c(-c3ccccc3)noc2C)C1 (configuration not stated)	1.0	x	x	x	x	x	x
Cc1ccc(OCc2nc3ccccc3n2C(C(=O)Nc2c(C)cccc2C)C2CC2)cc1 (configuration not stated)	0.2	x	x	x	x	x	x
CCOC(=O)c1cnc(-n2nc(C)cc2C)nc1Nc1ccc(C)cc1	2.6	x	5.7	x	x	x	x
O=C(NCc1ccccc1)Nc1cccn(Cc2c(F)cccc2Cl)c1=O	-0.7	-23.2	-6.5	55.6*	10.7	43.4*	73.0*
COc1cccc(CNC23CC4CC(CC(C4)C2)C3)c1OCc1ccccc1	18.0	55.1	u	51.9*	26.2	43.0*	58.6*
CCc1nc2c(OCc3ccc(C#N)cc3)cccn2c1N(C)C(=O)c1ccc(C)cc1	-0.1	x	x	x	x	x	x
CCc1cn([C@H]2C[C@H](O)[C@@H](CO)O2)c(=O)[nH]c1=O	-0.5	-6.0	x	10.1	1.1	x	x
O=C1c2ccccc2C(c2nnnn2-c2ccc3c(c2)OCCO3)N1CCCN1CCOCC1 (configuration not stated)	0.0	x	x	x	x	x	x
CC(C)(C)C(C(=O)NCc1ccccc1)N1CCN(CCN2CCOCC2)CC1 (configuration not stated)	-1.0	x	x	x	x	x	x
SMILES	MPTP inh	CSC inhib	Calb FLC	Mdm2 MdmX PPI	Beta cell apopt	Mdm2-MdmX conf	Full FLuc ctr
COc1ccc(N/N=C(\C=N\O)C(=O)c2ccc(OC)cc2)cc1	0.2	-5.1	-15.1	55.9*	19.4	56.5*	60.3*
COC(=O)c1c(-c2ccccc2)c[nH]c1C	0.5	-9.6	23.9	-22.7	x	x	x
Cc1cc(-c2ccc(C(C)C)c(S(=O)(=O)N3CCN(c4ccccn4)CC3)c2)on1	-0.8	55.8	7.6	62.6*	32.0	61.5*	51.5*
CC1(C)Cc2c(c(N3CCOCC3)nc3snc(N)c23)CO1	-2.0	21.0	-44.1	82.9*	67.0	30.9	x
O=C(NNC(=O)c1cc(Br)ccc1O)c1csc(N2CCOCC2)n1	0.8	x	x	64.2*	10.3	44.4*	58.6*
Cc1cccc(-n2ncc3c2CCCC3NC(=O)c2cccs2)c1C (configuration not stated)	10.5	x	x	x	x	x	x
CC[n+]1ccc(/C=C/c2c[nH]c3ccccc23)cc1	1.3	12.2	-16.8	55.7*	73.1	19.6	x
COc1ccc(OC)c(Nc2nc(N)nc(CCl)n2)c1	1.4	-3.5	-5.5	81.6*	-5.6	84.0*	40.7*
Cc1cc(C)n(-c2nc(SCCN(C)C)c3c4c(sc3n2)COC(C)(C)C4)n1	1.7	7.5	6.4	54.3*	22.6	58.2*	52.7*
COc1cc2c(cc1NC(=O)CSc1nnnn1-c1ccccc1)oc1ccccc12	-5.4	-17.8	5.7	71.3*	15.6	33.0	x
CN(C)c1nc(NCc2ccccc2)nc(N/N=C/c2ccc(Br)cc2)n1	-1.7	5.4	-16.8	90.2*	9.8	32.6	x
Cc1cc(N2CCC(C)CC2)nc(-c2ccccc2O)n1	2.1	12.2	6.5	13.4	8.9	x	x
Cc1oc2ccc(O)cc2c1C(=O)c1ccc(F)cc1	2.8	9.4	-2.8	7.1	-3.4	x	x
COC(=O)c1ccc(NC(=O)C(=O)c2cn(CC(=O)N3CCOCC3)c3ccccc23)cc1	-1.1	-5.9	6.7	54.6*	2.8	-0.5	x
O=C(Nc1ccccc1N1CCOCC1)c1cc(-c2ccco2)nc2ccccc12	1.3	27.7	-1.2	70.3*	-1.4	53.2*	68.5*
CC1CCC(C(C)C)C(OC(=O)Cn2c(-c3ccc(Br)cc3)[n+](C)c3ccccc32)C1 (configuration not stated)	4.9	3.3	108.1*	100.3*	106.1*	95.2*	57.1*
CN(C)c1cccc(-c2cc(Nc3ccc(C(C)(C)C)cc3)ncn2)c1	0.0	x	x	x	x	x	x
O=C1CC(/C=C/c2ccc([N+](=O)[O-])cc2)=Nc2ccccc2N1	2.1	2.8	9.0	52.9*	3.9	34.6	60.6*
O=C(Nc1ccccc1Cl)c1cc(C2CCCN(C(=O)c3ccccc3)C2)on1 (configuration not stated)	0.3	x	x	x	x	x	x
NS(=O)(=O)c1ccc2nc(NC(=O)c3ccc4c(c3)OCCO4)sc2c1	-0.5	1.4	x	76.1*	-8.0	23.6	x
CCOC(=O)c1sc2nc(C)nc(NCCc3ccccn3)c2c1C	2.2	2.1	14.4	-3.9	5.8	x	x
Cc1cccc(/C=C/C(=O)c2ccc([N+](=O)[O-])o2)c1	-0.4	24.5	6.7	100.3*	116.7*	100.1*	52.9*
